Values joined by “and” are separate entries in the source; they are usually repeats but may differ in a detail not shown here. Equal values may be shown once.
Target: Serine/threonine-protein kinase PLK1 (Homo sapiens) (UniProt P53350)
Assay: Plk1 polo box domain binding inhibitors, SAR follow-up, biochemical, fluorescence polarization, purchased analogs (AID 1053)
Details: Plk1 PBD fluorescence polarization peptide binding; at 20 µM; stronger effect = higher value; call rule not given here

Sequence of Serine/threonine-protein kinase PLK1 (Homo sapiens) (P53350 whole entry, looked up, the tested form may be a part): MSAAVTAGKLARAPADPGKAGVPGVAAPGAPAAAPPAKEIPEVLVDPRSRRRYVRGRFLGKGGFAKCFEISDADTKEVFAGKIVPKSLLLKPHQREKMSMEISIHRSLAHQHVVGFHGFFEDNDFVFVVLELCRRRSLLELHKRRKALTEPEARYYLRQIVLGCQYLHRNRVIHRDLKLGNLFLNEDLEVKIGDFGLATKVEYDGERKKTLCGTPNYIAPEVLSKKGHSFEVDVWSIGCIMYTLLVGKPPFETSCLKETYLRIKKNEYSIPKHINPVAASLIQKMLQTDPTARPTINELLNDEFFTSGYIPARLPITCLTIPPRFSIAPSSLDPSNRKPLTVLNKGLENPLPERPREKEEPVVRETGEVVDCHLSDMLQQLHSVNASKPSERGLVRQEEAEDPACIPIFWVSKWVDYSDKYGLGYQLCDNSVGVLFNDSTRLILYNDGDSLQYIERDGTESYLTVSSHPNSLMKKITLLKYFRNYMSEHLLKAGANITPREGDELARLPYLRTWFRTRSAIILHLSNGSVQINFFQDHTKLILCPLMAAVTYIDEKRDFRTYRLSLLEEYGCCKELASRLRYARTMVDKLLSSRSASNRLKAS

inhibition, inactive:
CCOC(=O)c1ccc(NC(=O)c2cc3ccccc3oc2=O)cc1 -10.3%
CCc1ccc(-c2nc3c(=O)n(C)c(=O)nc-3n(CC)n2)cc1 5.6% and 4.47%
CCN(CC)CCOC(=O)c1ccc(N=Cc2c(O)n(Cc3ccccc3)c(=O)[nH]c2=O)cc1 -220%
COc1ccc(N(CN2C(=O)c3cc(Cl)c(Cl)cc3C2=O)C(C)=O)cc1 -52.7%
CC(=O)N(/C=C1\Sc2ccccc2C1=O)c1ccc(I)cc1 -16.1%
CC(=O)N(CN1C(=O)c2ccccc2C1=O)c1ccccc1C -32.5% and -28.6%
CC(=O)c1ccc(N(CN2C(=O)c3ccc([N+](=O)[O-])cc3C2=O)C(C)=O)cc1 -32.8%
CCCCOC(=O)c1ccc(N=Cc2c(O)[nH]c(=O)[nH]c2=O)cc1 44.5%
CC(=O)N(CN1C(=O)c2ccccc2C1=O)c1ccc(C)c(Cl)c1 -39.1%
Cc1cc(-n2c(C)cc(C=C3C(=O)NC(=O)NC3=O)c2C)ccc1I -48.2%
COc1ccc(-c2nnc3[nH]c(=O)n(C)c(=O)c3n2)cc1OC -22.8% and -20.3%
CCCCOC(=O)c1ccc(NC(=O)c2cc(OCC)c(OCC)c(OCC)c2)cc1 -30.5%
COC(=O)c1ccc(NC(=O)c2cc(-c3ccc(C)o3)nc3ccccc23)cc1 25.4%
COc1ccccc1N(/N=C1\Sc2ccccc2C1=O)C(C)=O 6.58%
CC(=O)Oc1ccccc1N(/C=C1\Sc2ccccc2C1=O)C(C)=O -254% and -278%
CCOC(=O)c1ccc(NC(=O)C2CC(=O)N=C(N)S2)cc1 (stereo unspecified) -67.2%
Cn1c(=O)[nH]c2nnc(-c3ccc(C(F)(F)F)cc3)nc2c1=O -39.5% and -40.5%
CC(=O)N(CN1C(=O)c2ccccc2C1=O)c1cc(Br)ccc1C -56.1%
CCOC(=O)c1ccc(NC(=O)c2cncc(Br)c2)cc1 -31.4%
CCOC(=O)c1ccc(N=Cc2c(O)n(Cc3ccc4c(c3)OCO4)c(=O)[nH]c2=O)cc1 -19.4%
CC1CN(c2cc3nccnc3cc2F)CC(C)O1 (stereo unspecified) -46.8%

— PubChem BioAssay AID1053 (University of Pittsburgh Molecular Library Screening Center, 2008)
